# Article PMC5540273 (PLoS ONE, 2017)
# Assays:
# Details in all cases: concentration: 1 μM, replicates: in singlicate; n = 1
# [1] = test system: T1, RSK4(Kin.Dom.1-N-terminal)
# T1 construct: gene RPS6KA6
# [2] = test system: T2, RSK4(Kin.Dom.2-C-terminal)
# T2 construct: gene RPS6KA6
# [3] = test system: S6K1
# [4] = test system: SBK1
# [5] = test system: SGK2
# [6] = test system: SGK3
# [7] = test system: SGK
# [8] = test system: SIK2
# [9] = test system: SIK
# [10] = test system: SLK
# [11] = test system: T3, SNARK
# T3 construct: gene NUAK2
# [12] = test system: SNRK
# [13] = test system: SRC
# [14] = test system: SRMS
# [15] = test system: SRPK1
# [16] = test system: SRPK2
# [17] = test system: SRPK3
# [18] = test system: STK16
# [19] = test system: STK33
# [20] = test system: STK35
# 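Also: KINOMEscan kinase panel screen.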
Structure (SMILES),%Inh [1] [%],%Inh [2] [%],%Inh [3] [%],%Inh [4] [%],%Inh [5] [%],%Inh [6] [%],%Inh [7] [%],%Inh [8] [%],%Inh [9] [%],%Inh [10] [%],%Inh [11] [%],%Inh [12] [%],%Inh [13] [%],%Inh [14] [%],%Inh [15] [%],%Inh [16] [%],%Inh [17] [%],%Inh [18] [%],%Inh [19] [%],%Inh [20] [%]
O=C(Nc1n[nH]c2cc(-c3cccs3)ccc12)C1CC1 [SB-731284],39,13,61,13,0,37,18,0,0,0,13,42,0,1,44,23,52,4,0,15
COc1ccc(NC(=O)c2ccoc2)cc1-c1ccc(C(=O)NCC2CC2)cc1 [GW810437],8,0,9,48,0,19,25,0,0,0,18,12,10,25,0,0,12,0,0,0
O=C(Nc1c(F)cccc1F)c1cc(C(=O)c2ccccc2F)c[nH]1 [GSK1326180],1,0,0,52,18,5,11,0,0,0,0,0,0,0,18,1,0,0,16,0
N#Cc1cnc2cc(-c3cnc(CNCCN4CCOCC4)s3)ccc2c1Nc1ccc(Oc2ccccc2)cc1 [GW664114],11,14,61,1,0,4,1,16,45,67,0,0,94.1,95.9,30,0,0,12,2,97.7
CN(c1ccc(F)c(NC(=O)c2cccc(OC(C)(C)C#N)c2Cl)c1)c1ccc2nc(NC(=O)C3CC3)sc2n1,4,0,1,18,0,2,0,39,97,14,0,12,99,0,52,0,0,0,0,0
CNc1nccc(-c2ccc3c(N)n[nH]c3c2)n1 [GSK2206003],59,24,0,36,6,38,36,9,0,69,35,0,19,11,68,5,31,34,0,0
Cc1cccc(Nc2nc(NCCN)ncc2C(N)=O)c1 [GSK1292139],21,23,14,72,0,8,9,52,19,32,73,0,40,0,56,18,0,30,73,34
CN(c1ccc(NC(=O)Nc2cccc(Cl)c2)cc1)c1ccnc(N)n1.Cl [GW830707],0,0,0,3,0,0,0,0,0,20,0,0,15,3,3,0,8,6,2,0
CN(C)CCNS(=O)(=O)c1ccc(-c2ccnc3[nH]ccc23)cc1 [GSK977620],25,22,32,47,0,32,4,11,14,71,73,0,6,0,45,0,0,62,66,15
O=C(Nc1n[nH]c2nc(-c3ccccc3O)ccc12)C1CC1 [SB-711880],51,28,26,0,31,8,30,58,0,49,0,0,0,0,0,0,23,15,0,57
COc1ccc(C)c(Nc2ccnc(Nc3ccc(-c4cnc[nH]4)cc3)n2)c1.Cl [GW784041],0,0,0,0,0,12,0,71,28,70,0,0,86,0,32,0,30,15,0,12
c1ccc(Oc2ccc(Nc3ccnc4cc(-c5ccc(CN6CCCCC6)o5)ccc34)cc2)nc1 [GW567143],0,1,6,25,6,0,0,70,97.4,36,9,0,37,94.2,0,0,20,0,99.9,59
COc1cccc(-c2nc(-c3ccccc3)[nH]c2-c2ccncc2)c1 [SB-610250],0,63,19,9,40,0,31,0,1,6,0,0,21,0,25,0,0,9,5,0
Nc1ncnc2scc(-c3ccc(NC(=O)Cc4cc(F)ccc4F)cc3)c12.O=C(O)C(F)(F)F [SB-731254-M],17,18,46,27,27,23,18,11,5,28,23,11,13,30,10,25,3,1,6,0
Nc1ncc(-c2ccc3nccc(-c4ccncc4)c3c2)cc1S(=O)(=O)N1CCCCC1 [GSK1693850],8,50,7,14,0,17,0,0,0,69,22,0,0,0,20,0,0,21,55,0
Cc1ccc(O)cc1Nc1ccnc2cc(-c3ccc(CN4CCCCC4)o3)ccc12 [GW557777],0,87,0,0,0,0,1,83,97.8,34,11,0,100,23,32,0,15,22,61,0
COc1cccc2c(-c3ccncc3)c(-c3ccc(F)cc3)nn12 [GW468513],23,86,3,0,0,9,0,0,0,23,9,0,1,0,0,0,2,5,1,0
COc1cccc(CC(=O)N2CCc3cc(-c4cn(C)c5ncnc(N)c45)ccc32)c1 [GSK2608899],0,29,13,20,2,2,0,0,17,65,35,0,18,4,14,0,20,9,2,0
COc1cc(Nc2nccc(N3CCC(NC(=O)Nc4ccc5c(c4)OCO5)C3)n2)cc(OC)c1OC (stereo not drawn) [GSK1379766],0,14,17,10,0,11,0,0,8,36,13,0,0,0,45,0,0,72,0,0
Cc1cc(-c2c(-c3ccc(F)cc3)ncn2CCCN2CCOCC2)nc(N)n1 [SB-222517],20,0,11,18,0,3,0,2,0,18,0,0,22,26,0,0,19,0,0,0
CC(=O)Nc1cn2nc(Oc3cccc(NC(=O)c4cccc(C(F)(F)F)c4)c3)ccc2n1,0,9,0,0,1,0,0,18,32,21,0,0,99.9,11,0,22,9,10,3,1
